Screening data deposited in PubChem BioAssay by The Scripps Research Institute Molecular Screening Center.
M1 PAM parental = counter-screen for M1 PAMs: effect in parental CHO-K1 cells; AID 602247; activation, % at 3 µM; ATP EC20, Fluo-8 calcium fluorescence; 0% at ATP EC20, 100% at ATP max; hit rate 0.02% among 360,000;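 active = activation above the run cutoff, the mean activation of all test compounds plus 3 SD, cut at about 40% in these data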;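 also: peak over basal fluorescence ratio in a 140 s read after ATP addition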
M1 antag = blocks human M1 muscarinic receptor. P11229. CHO-K1 hM1, Fluo-8 calcium fluorescence, ACh EC80 antagonist. inhibition, % at 3 µM. hit rate 1.3% among 360,000. AID 588852;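 active = percent inhibition above its own plate's cutoff, namely the mean of that plate's compound wells plus 3 SD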;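 also: peak over basal fluorescence ratio during 140 s after agonist addition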
Target sequence (P11229 whole entry, looked up): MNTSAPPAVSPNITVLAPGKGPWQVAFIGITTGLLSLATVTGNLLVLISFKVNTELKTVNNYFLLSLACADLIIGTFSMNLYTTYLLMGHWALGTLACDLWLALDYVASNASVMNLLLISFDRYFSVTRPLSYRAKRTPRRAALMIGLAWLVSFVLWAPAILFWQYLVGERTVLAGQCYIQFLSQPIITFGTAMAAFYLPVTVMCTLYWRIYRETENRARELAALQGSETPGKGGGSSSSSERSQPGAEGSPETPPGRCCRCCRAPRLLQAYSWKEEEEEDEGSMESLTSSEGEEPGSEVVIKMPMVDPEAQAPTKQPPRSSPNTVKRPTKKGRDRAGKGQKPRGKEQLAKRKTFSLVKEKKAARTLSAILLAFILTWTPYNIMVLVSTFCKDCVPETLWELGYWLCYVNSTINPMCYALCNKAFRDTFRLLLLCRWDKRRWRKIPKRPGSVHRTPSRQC
M1 ag parental = counter-screen for M1 agonists: effect in parental CHO-K1 cells; Fluo-8 calcium fluorescence; scaled to maximal ATP response, vehicle zero; activation, % at 3 µM; hit rate 0.48% among 360,000; in the data active = activation above about 15%;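 also: untransfected CHO-K1 host cells lacking M1 receptor as counterscreen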
M1 ag = human M1 muscarinic receptor agonism. CHO-K1 hM1, Fluo-8 calcium fluorescence, agonist mode; 0% DMSO, 100% acetylcholine EC100. activation, % at 3 µM. hit rate 0.33% among 360,000. AID 588814;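 active = activation above the run's mean compound activation plus 3 SD, cut at about 16% in these data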;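 also: peak over basal fluorescence ratio within a 140 s kinetic read after compound addition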
CHO-K1 Ca antag = nonselective inhibitor or artifact in parental CHO-K1 cells; hit rate 0.6% among 360,000; ATP-induced calcium, Fluo-8 fluorescence; inhibition, % at 3 µM;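 active = inhibition above a per-plate cutoff, the plate's mean sample inhibition plus 3 SD, cut at about 24% in these data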
CHRM1 PAM = human CHRM1 positive allosteric modulation; P11229; CHO-K1 hM1, Fluo-8 calcium fluorescence, ACh EC20; 0% = ACh EC20, 100% = maximal ACh; activation, % at 3 µM; hit rate 0.088% among 360,000; AID 588819; in the data active = activation above about 19%, passing the limit was not always enough
Large screens that a line does not name were inactive. Only some compounds are listed: those with a hit (about 2.3% of all), similar ones and a draw of the others.

CCCCn1c(Cc2ccccc2)n[nH]c1=S	M1 antag 86
CC1(c2ccc([N+](=O)[O-])cc2)NC(=O)N(CC(=O)Nc2cccnc2Cl)C1=O (centres undefined)	M1 ag 22.5
CCOc1ccc(NC(=O)C2C3C=CC4(O3)C2C(=O)N(Cc2cccnc2)C4C(=O)NC2CCCCC2)cc1 (centres undefined)	none
O=C1C=CC(c2ccccc2)(c2ccccc2)CC1	none
COc1ccc([N+](=O)[O-])cc1NC(=O)c1cc(C)c(C)o1	CHO-K1 Ca antag 24.8
CC1(C)CC[C@]2(C(=O)O)CC[C@]3(C)C(=CC[C@@H]4[C@@]5(C)CC[C@H](O[C@@H]6O[C@H](C(=O)O)[C@@H](O)[C@H](O[C@@H]7OC[C@H](O)[C@H](O)[C@H]7O)[C@H]6O)C(C)(C)[C@@H]5CC[C@]43C)[C@@H]2C1	CHO-K1 Ca antag 24
COc1ccc(CN(C)C(=O)c2cc(-c3ccccc3)nc3ccc(C)cc23)c(OC)c1OC	M1 ag parental 18
O=C(COC(=O)c1ccccc1O)Nc1ccc(N2CCOCC2)cc1	none
COC(=O)c1ccc(C23CC4(C2)[C@H](CN(C)[C@@H]4c2ccccc2)C3c2ccc(C(F)(F)F)cc2)cc1 (some centres undefined)	none
CCC(=O)Nc1nnc(SCCN2CCOCC2)s1	M1 antag 33
Cc1ccc(S(=O)(=O)N(CC(=O)N(C(C)C)C(C)C)C(=O)N2CCN(C)CC2)cc1	none
O=S(=O)(c1cccc(COc2ccc(Cl)cc2Cl)c1)N1CCOCC1	none
Fc1ccccc1-c1csc(=Nc2cccnc2)n1CCCn1ccnc1	M1 antag 30.4
CCN(CC(=O)NCc1ccc(Cl)cc1)C(=O)CCc1ccccc1	none
CCOC(=O)C1=C(NC(=S)NC(=O)c2ccccc2)c2ccccc2CC1C(C)C (centres undefined)	none
C[C@]12CCC(=O)C=C1CC[C@@H]1[C@@H]2CC[C@@]2(C)[C@H]1CC[C@@]21CCC(=O)O1	M1 antag 31
CCCc1cc(=O)[nH]c(SCC(=O)Nc2cc(S(=O)(=O)N3CCCCC3)ccc2Cl)n1	none
COc1cc2nc(N3CCN(C(=O)OCc4ccccc4)[C@H](C(=O)NC(C)(C)C)C3)nc(N)c2cc1OC	none
Cc1ccc(C(=O)OCC(=O)NC(=O)c2ccc(C(C)(C)C)cc2)c(O)c1	M1 antag 34
Cc1c(C(=O)OCC(=O)NCCN2C(=O)CSC2=O)cccc1[N+](=O)[O-]	CHO-K1 Ca antag 30
CC1CCN(S(=O)(=O)c2ccc(Oc3ccc([N+](=O)[O-])cc3)cc2)CC1	M1 antag 29.8
CC(=O)N1CCN(c2ccc(NC(=S)NC(=O)COc3ccc(C(C)(C)C)cc3)cc2)CC1	none
COC(=O)c1c(C)[nH]c(C(=O)OC(C)C(=O)NC2CCCCC2C)c1C (centres undefined)	CHRM1 PAM 26.2
CN=c1scc(C)n1/N=C/c1cc(Br)c(O)c(OC)c1	none
O=C(O)c1cn(Cc2ccccc2)c2ccc(Cl)cc2c1=O	M1 ag 47
CCCCN1C2=NCCCN2c2ccccc21	none
C[C@H](NC(=O)c1nc[nH]c1C(=O)NCC(=O)OCc1ccccc1)C(=O)OCc1ccccc1	none
CN(C)c1ccc(/C=C(\C#N)C(=O)c2ccccc2)cc1	M1 antag 76, M1 ag parental 46, M1 ag 125, CHO-K1 Ca antag 38
O=C(COC(=O)c1c2c(nc3ccccc13)/C(=C\c1cccs1)CCC2)Nc1ccccc1	M1 antag 31.7
COc1ccccc1NC(=O)c1cc2cc(Br)ccc2cc1O	M1 ag parental 15, CHO-K1 Ca antag 29
O=c1c2ccccc2c(-c2ccccc2)nn1Cc1c(Cl)cccc1Cl	none
CCCNC(=O)c1ccc(S(=O)(=O)c2ccc(OC)cc2)c([N+](=O)[O-])c1	M1 ag parental 16
CCOc1cc(C)c(S(=O)(=O)Nc2ccc3cn[nH]c3c2)cc1C	M1 antag 31.6
CSCCNC(=O)C1(C)CCN1C(=O)c1sccc1C (centres undefined)	none
COC(=O)C(Cc1ccc(OC(=O)c2ccc(C(F)(F)F)cc2)cc1)N1Cc2ccccc2C1=O (centres undefined)	M1 antag 35.5, CHO-K1 Ca antag 25.4
O=C(Nc1cccc(S(=O)(=O)N2CCOCC2)c1)c1cn(-c2ccccc2)nc1-c1ccccc1	none
COc1ccc(NC(=O)CSc2nnc(C)n2C2CC2)cc1S(=O)(=O)N1CCOCC1	none
c1ccc2c(c1)ccn2CCCN1CCCCC1	none
Cc1c(C(=O)NCc2ccc3c(c2)OCO3)oc2ccc(S(=O)(=O)N3CCCC3)cc12	none
O=[N+]([O-])c1cccc(CN2CCCCCC2)c1	none
Cn1cccc1C1Nc2ccccc2NC2=C1C(=O)CC(C)(C)C2 (centres undefined)	M1 antag 42
COc1ccc(NC(=O)CN2CCN(CC(=O)Nc3ccccc3Cl)CC2)c(OC)c1	none
Nc1nc(NCCN2CCOCC2)nc(NCc2ccccc2)c1[N+](=O)[O-]	none
C=C(C)CSc1nc2sc3c(c2c(=O)n1C1CCCCC1)CCN(C)C3	M1 antag 31
Cc1nn(C(C)C(=O)NCCCN2CCCCCC2)c(=O)c2c1sc1ccccc12 (centres undefined)	M1 antag 55
CCn1c(C)c(C(C)=O)c(N2CCN(C(c3ccccc3)c3ccccc3)CC2)nc1=S	M1 antag 53.5
Cc1ccc2c(c1)[C@H]1[C@H](CO2)[C@H](c2ccccc2)[C@]2(C)C(=O)Nc3ccc(F)cc3C(=O)N12	M1 antag 65.9
O=C(CNS(=O)(=O)c1ccc(Br)s1)NCc1ccc(F)cc1	none
C=CCn1c(SCC#N)nc2sc(CC)cc2c1=O	M1 antag 34.2
Cc1c(CC(=O)N2CCC(C(=O)O)CC2)c(=O)oc2cc3c(cc12)CCC1(CCCCC1)O3	none
CCN(CC)CCN1C(=O)C(=O)/C(=C(/O)c2c(C)[nH]c(C(=O)OC)c2C)C1c1ccccc1OC (centres undefined)	CHO-K1 Ca antag 30.9
Cc1cccc(C(=O)Oc2ccc(/C=N/NC(=O)c3ccc(O)cc3)cc2)c1	M1 antag 41.5
CCN(CC)CCNC(=O)c1ccc2c(=O)n(C3CCCC3)c(=S)[nH]c2c1	M1 antag 57
Cc1nn(Cc2ccc(C(=O)Nc3ccccc3C(F)(F)F)o2)c(C)c1Br	none
CC(C)CNC(=O)C1(C)CCCN1Cc1ccccc1OC(F)F (centres undefined)	none
Clc1ccc(C2=Nn3c(nnc3-c3cccnc3)SC2)s1	CHO-K1 Ca antag 27
